# Only a selection was taken, and hits are over-represented in it overall.
# Pf apPOL inh: Pf-apPOL DNA polymerase inhibition. Recombinant Pf-apPOL, molecular beacon fluorescence, 1.5 h. inhibition, % at 10 µM. 210,000 tested, 0.25% active. AID 1794808
# mHTT CaM bind: inhibitors of human mutant huntingtin-calmodulin interaction. P42858. AlphaScreen His-mHTT/GST-CaM binding, luminescence. inhibition, % at 15 µM. 190,000 tested, 3.6% active. AID 1671202
# Hits are given with their value; – = inactive; · = no result given; ! = not active in a repeat. No stated cut-off is given here; in the data, active means inhibition above about 50%; inactive means the rest.
SMILES,Pf apPOL inh,mHTT CaM bind
Cc1ccc(C(=O)NC2CC(=O)N(c3ccc4c(c3)OCO4)C2)cn1 (centres undefined),–,–
O=C(Oc1ccc2c(-c3cc4cc(Br)ccc4oc3=O)cc(=O)oc2c1)c1ccco1,–,–
COc1ccc(C)cc1NC(=O)CSCc1ccccc1Cl,–,–
COCCN=C1Nc2ccccc2NC12CCCN(C(=O)c1ccccn1)C2 (centres undefined),–,–
COc1cccc(C2=CC(c3ccc(SC)cc3)n3ncnc3N2)c1 (centres undefined),–,–
Cc1cccc(NC(c2cccc([N+](=O)[O-])c2)c2ccc3ccc(C)nc3c2O)n1 (centres undefined),–,70
COc1cc(C=C2SC(=S)N(c3ccc(O)c(C(=O)O)c3)C2=O)ccc1O,–,54
O=C(c1ccc(F)cc1)N1CCCC(c2ccnc(Nc3ccccc3)n2)C1 (centres undefined),–,–
O=CN1CCn2c3c(c(=O)c4cc(C5CCCCC5)ccc42)CCC31 (centres undefined),–,81.5
Cc1cccc2c(C3CCN(C(=O)c4ccccc4OC(F)(F)F)CC3)c[nH]c12,–,100
C[C@H](c1ccccc1)N1C[C@@H](COCc2ccccc2)Oc2cc(N3CC[C@@H](N(C)C)C3)ccc2S1(=O)=O,–,100.2
c1ccc2c3c([nH]c2c1)CCCCCC3,–,·
Cc1cc2c(=O)n(Cc3ccco3)c(SCC(=O)c3ccc(F)cc3)nc2s1,–,–
Cc1cc(C)c(N2C(=O)NC(=O)/C(=C\c3ccc([N+](=O)[O-])o3)C2=O)c(C)c1,–,60
Cc1ccccc1C(=O)Nc1cccc(C)c1-c1nc2ncccc2o1,–,–
C/C=C/COc1nc2c(c(=O)n(C)c(=O)n2C)n1C,–,–
COc1ccc2c(c1)N1CCN(Cc3ccc(F)cc3)CC1C(C(=O)NC1CC1)C2 (centres undefined),–,93.2
O=C1CCC(=O)N1c1ccc(Nc2ccc3c(c2)CCC3)c([N+](=O)[O-])c1,–,74
CC(=O)C1=C(C)NC(C)=C(C(C)=O)C1c1cccc([N+](=O)[O-])c1,–,·
COc1ccc(N=C2C(=O)Nc3ccc(Cl)cc32)cc1,–,–
CCCN1C(=O)/C(=C\c2nc3ccccc3c(=O)n2-c2ccccc2OC)c2ccccc21,–,56.0
COc1cccc(C2C3CC(C(C)(C)C)CC=C3C(C#N)=C(N)C2(C#N)C#N)c1O (centres undefined),–,–
Cc1nn(C(=O)C2CC2)c(C)c1Sc1ncccn1,–,·
C[C@@H](c1ccccc1)N1C[C@H](COCc2ccccc2)Oc2cc(N3CC[C@H](N(C)C)C3)ccc2S1(=O)=O,–,100.1
O=C(Cn1cc(-c2ccccc2)oc1=O)N1CCOCC1,–,–
SMILES,Pf apPOL inh,mHTT CaM bind
CCSc1nnc(NC(=O)CSc2nnc(-c3ccco3)c(-c3ccco3)n2)s1,–,81.0
COc1ccc(C2N(c3ccc(Cl)cc3)C(=O)C3CCCN32)cc1 (centres undefined),–,–
Cc1c(Cl)c([N+](=O)[O-])nn1CCCC(=O)N1CCN(c2ccccc2)CC1,–,–
O=C(NCc1ccccn1)C(=O)Nc1cccc(C(F)(F)F)c1,–,–
Cc1cccc(N(CC(=O)NC(C(C)C)C(C)C)S(=O)(=O)c2ccccc2)c1C,–,–
O=C(CN1CCN(C2c3ccccc3-c3ccccc32)CC1)Nc1ccc(F)cc1,–,–
COc1cc(C(O)C[N+](=O)[O-])ccc1OCc1ccccc1 (centres undefined),–,–
COc1ccc(C=C2Oc3c(ccc4c3CN(Cc3ccncc3)CO4)C2=O)c(OC)c1OC,–,–
Cc1ccc(NC(=O)N2CCC3(CC2)Nc2cc(F)ccc2-n2cccc23)c(C)c1,–,–
CC(C)(C)C(=O)Nc1ccc(C(=O)Nc2c[nH]c(=O)[nH]c2=O)cc1,–,–
Cc1ccc(C(=O)N2CCCC(c3ccnc(Nc4ccc(F)cc4)n3)C2)s1 (centres undefined),–,82.3
O=C(Nc1ncn[nH]1)c1ccc2nc(-c3ccco3)c(-c3ccco3)nc2c1,–,–
COC(=O)c1ccc2c(=O)n(-c3ccccc3)c(N3CCSC3)nc2c1,–,–
CCCCOc1ccc(C(=O)Nc2sccc2C(N)=O)cc1,–,–
COCCn1cc2c3c(cccc31)CN(C(=O)Cc1ccc(Cl)cc1)CC2,–,81.4
Cc1cccc(N2CCN(C(=O)c3ccc4c(c3)N(C)C(=O)C3CCCCN43)CC2)c1C (centres undefined),–,55
Cc1ccccc1NCN1C(=O)S/C(=C\c2ccccc2F)C1=O,–,–
Cc1cc(C)nc(NC(N)=NCCN2CCOCC2)n1,–,–
Cc1noc(-c2nn(C)c3c2CN(C(=O)CCC(C)C)CC3)n1,–,–
O=C(CCC(=O)N1CCN(Cc2csc(-c3ccccc3)n2)CC1)c1ccccc1,–,–
COc1ccccc1N1COc2ccc(F)cc2C1,–,–
O=S(=O)(Nc1nccs1)c1ccc(N=Cc2ccccc2O)cc1,–,–
CCOc1ccc(N=C2C(=O)Nc3ccccc32)cc1,–,–
CC1CCCC2(C1)C(C#N)=C(SCC(=O)Nc1ccc(Br)cc1)NC(=O)C2C#N (centres undefined),–,73
Cc1ccc(-c2nnc(N3CCC(C(=O)NCc4ccccc4)CC3)o2)cc1,–,–
SMILES,Pf apPOL inh,mHTT CaM bind
COc1cc(C2CC(=O)c3cnc(NC(=O)c4ccccc4)nc3C2)cc(OC)c1OC (centres undefined),–,–
CCOC(=O)C1CCN(C(=O)c2cn3cc(C)ccc3n2)CC1,–,–
CCCc1cc(-c2[nH]ncc2-c2ccc3c(c2)OCCCO3)c(O)cc1OC,–,76
COc1ccc2cc3cc(C(=O)Nc4cccc([N+](=O)[O-])c4C)sc3nc2c1,–,–
COc1ccc(-n2c(C)ccc2C)c(N)c1,–,54
COC(=O)c1ccncc1C(=O)Nc1ccc(C)cc1,–,·
CCc1ccccc1Nc1nc(C)nc2c1CCC2,–,–
CCCn1c(N2CCNCC2)nc2c1c(=O)[nH]c(=O)n2C,–,–
COc1cc(C=C2Oc3c(ccc(OC(=O)N4CCOCC4)c3C)C2=O)cc(OC)c1OC,–,–
COc1ccc(CNc2ccc(C)c(C)c2)cc1Br,–,81
Cc1cc(I)c2c(c1)C1C=CCC1C(C(=O)O)N2 (centres undefined),–,81
CCOC(=O)C(=C(C)O)C1(C(C#N)C(N)=O)CCCCC1 (centres undefined),–,–
O=C1OC2CC3CC2C1C3C(=O)N1CCN(c2ccc(Cl)cc2)CC1 (centres undefined),–,–
COc1cc(C)c(C)cc1S(=O)(=O)n1nnc2ccccc21,–,88.5
O=[N+]([O-])c1cc(C(F)(F)F)ccc1N1CCCCC1,–,·
O=C(O)CCCC(=O)Nc1nc2nccc(-c3ccccc3)n2n1,–,82
O=C1c2ccccc2NC(c2ccc(Cl)cc2)N1Cc1ccccc1 (centres undefined),–,–
COc1ccc(N(CC(=O)NC2CC3CCC2C3)S(=O)(=O)c2ccccc2)cc1 (centres undefined),–,–
Nc1ccc(Cl)c2c1C(=O)c1ccccc1C2=O,–,59.0
CC1(C)C(C=C(Cl)Cl)C1C(=O)Nc1ccc(S(=O)(=O)Nc2ncccn2)cc1 (centres undefined),–,–
COc1ccc(/C=C2\C(=O)c3ccccc3C2=C(C#N)C#N)cc1OC,–,92.0
O=C(c1ccccc1Cl)N1CCN(c2cccc(Cl)c2)CC1,–,–
